Laboratory results reported in publication PMC13494018.

B1: design_615_ab801fab-270b-4f6a-b2b5-83c165df418c_863_dldesign_0_cycle1_af2pred (protein)
chain: AQAAEAALRTAEAVVRRAEEAIARGASPEELRALAKLAEVVAESLLAVAKTASPEQAKRLEEAAERARRAAEEARRAAERLEREAA
B2: design_615_ab801fab-270b-4f6a-b2b5-83c165df418c_921_dldesign_0_cycle1_af2pred (protein)
chain: SAALKAALAALDAAEKAAEAADPEVAAIVRATREAVKKAPDEVAAKAAQMATAIESLAKAGFVASARATARNLLAYVSAAVAAAE
B3: design_615_ab801fab-270b-4f6a-b2b5-83c165df418c_1881_dldesign_0_cycle1_af2pred (protein)
chain: ALAAELAREALRAEAERIAAAKLAEAKAGTPETAQAQAAYLVSLAEEHPETAGIYLGAAAQIHAVLIAKTA
B4: design_615_ab801fab-270b-4f6a-b2b5-83c165df418c_1064_dldesign_0_cycle1_af2pred (protein)
chain: AREQAQQALDFALANAQLIAQRRGEAGKRLAELVQKALEADEEEALKYLEEAIRLAEELAKDPAVAALARAAILALREARRLLE
B5: design_615_ab801fab-270b-4f6a-b2b5-83c165df418c_1503_dldesign_0_cycle1_af2pred (protein)
chain: AAALAAAQAAAGATALETLEVASKAAKAGSPEVAAEANKLAQQATQLAQQAAQGDLATAKAQLAAIQKLLAQAKELLKK
B6: design_615_ab801fab-270b-4f6a-b2b5-83c165df418c_776_dldesign_0_cycle1_af2pred (protein)
chain: MEEAEEAYREAEEIKRETKAKAEAGTLTAQEAMEALARLEELREKLRELAEEEGEEAEEYYREVNEYAVEVSRIANAVFAAERAA
B7: design_616_e8336982-fa4d-4d7c-b06f-9007953e1994_173_dldesign_0_cycle1_af2pred (protein)
chain: MEEKSKELKKKLEEAKKIAKEDPEKGAELAAEAAKEAAEAGDFGSAGEAIVLIAKMGTPKASRELAEASRYLIAAIRAA
B8: design_615_ab801fab-270b-4f6a-b2b5-83c165df418c_1763_dldesign_0_cycle1_af2pred (protein)
chain: EELVERLRLMRDVVAAALAAAGLDADAFAALLEAAAAAAREDPARAVELLARVAERAEELAAKASPLQRGVLRFAVTVARGAAAALA
B9: design_615_ab801fab-270b-4f6a-b2b5-83c165df418c_2413_dldesign_0_cycle1_af2pred (protein)
chain: AAAALAAEALALREKGVAAAKAGRYALARNYFLQALITAGASPATIQAVVRALAAGAADPSTAPAAVAHADATVTAAAAAVAAA
B10: design_616_e8336982-fa4d-4d7c-b06f-9007953e1994_74_dldesign_0_cycle1_af2pred (protein)
chain: EKEAQEKREKAKKLIEEIKKLAKEVAANPAISGMLNQLAKAAETAAANSSPEQGLKNAEKWLEIGKEAAKTAAA
B11: design_615_ab801fab-270b-4f6a-b2b5-83c165df418c_1187_dldesign_0_cycle1_af2pred (protein)
chain: AAAEEVARRGASALAAGQNLIEMAKAASPEAAAVATAALAQAKALLAQGTPEAAEQAQQVINDAMAQVSKIMIAAA
B12: design_616_e8336982-fa4d-4d7c-b06f-9007953e1994_177_dldesign_0_cycle1_af2pred (protein)
chain: AGQATYNAAKAMAKSAAAMYLAGKYEDAEKVYQVAVDLAQSLIADPASKAQGEKALAYAKETYAKAKAEAEKKAA
B13: design_615_ab801fab-270b-4f6a-b2b5-83c165df418c_2427_dldesign_0_cycle1_af2pred (protein)
chain: AMEAAKAAAKAAAAAAAAAGLTDLAAEIAAAAKEAEETGIEGANRLMGLAARYAVQHPALNAAMSALIEAAGAYIAEAA
B14: design_615_ab801fab-270b-4f6a-b2b5-83c165df418c_2496_dldesign_0_cycle1_af2pred (protein)
chain: GEKEELIKKAEEKAAKAKEYEAKAKAAAADPAKAVEYYNKALYLYLEAAKLASKADPELAKKYSDEANKVAKKAIEAAKAA
B15: design_615_ab801fab-270b-4f6a-b2b5-83c165df418c_1174_dldesign_0_cycle1_af2pred (protein)
chain: ADEEDLAAAKKRLEDTKKLVEINLTMANQGPLGAKAAIASLNTQIKVLEAAKKAATPAAQPELDKAIAIAKAALAEAKAKAAA
B16: design_615_ab801fab-270b-4f6a-b2b5-83c165df418c_1097_dldesign_0_cycle1_af2pred (protein)
chain: SEAMKTAGAKILTATAASLERQLAEARANPGELRPRAAALAQLAAQLAESAKAIGDEETAARLAAISAEAAALAA
B17: design_615_ab801fab-270b-4f6a-b2b5-83c165df418c_2495_dldesign_0_cycle1_af2pred (protein)
chain: GEAEAKFAEALALLDRAEELAKGGDAAQLAEASALLTQAIELATQVSPEKRAEISRRAAEISKRLLAQLAA
B18: design_615_ab801fab-270b-4f6a-b2b5-83c165df418c_1773_dldesign_0_cycle1_af2pred (protein)
chain: SETAEEARRAVERLKEAAKKLAKAGTPEHAGYAEGLVTTTTALVERLLAAGREEEALRAARRALERAERLLKKALA
B19: design_615_ab801fab-270b-4f6a-b2b5-83c165df418c_1665_dldesign_0_cycle1_af2pred (protein)
chain: MEEEKEKEKYIKELKKAAEEAIKTAKEAAKLDPKAGGALLKYVEASGKQALENAEKGDLETAKNQLEFMKQVLEIAKGTLAALKAA
B20: design_615_ab801fab-270b-4f6a-b2b5-83c165df418c_1027_dldesign_0_cycle1_af2pred (protein)
chain: KEALEKAKKEAEKILKEAAEKVSPEVAKYVEEAAKQPTIEEMIHKVLLAAAKAGQVNLEDGKILLEAAEKIAAIYKKAKEE
B21: design_615_ab801fab-270b-4f6a-b2b5-83c165df418c_2173_dldesign_0_cycle1_af2pred (protein)
chain: LTPEEKQKLIEEGTELRNKGAALANQAMLAAAAGDKATAKELMAKAKEYFDKAIELYEKAGDEKKAESVKKLKDTLTSAFEAQLAA
B22: design_615_ab801fab-270b-4f6a-b2b5-83c165df418c_2359_dldesign_0_cycle1_af2pred (protein)
chain: MEEDVALLRDIARLGRESLERARAGTAAEAERALADFTAAADAAIARLAPGEGAALLAANMRARFAAEMRAVAAAKAA
B23: design_615_ab801fab-270b-4f6a-b2b5-83c165df418c_1933_dldesign_0_cycle1_af2pred (protein)
chain: ALQGALRSAAALLRNAAESEDPESREKLLDVAADLAAYAATLDPAAGAALAAAVEEARREGPEGARRAAELAAALAAA
B24: design_615_ab801fab-270b-4f6a-b2b5-83c165df418c_1179_dldesign_0_cycle1_af2pred (protein)
chain: SPTEIAGKAVREIQELTEQAIANPETAEQLAAEAKKVAEEAGKKTGEGLAQLLKNVAAQREKEVQAALAA
B25: design_615_ab801fab-270b-4f6a-b2b5-83c165df418c_1266_dldesign_0_cycle1_af2pred (protein)
chain: AAALEEAKAQLKKLAEELLEKSKEAAKLGSDAAIAVTSKYVAKGSALLVQYPEVSSEPLVEAVKEASKLIKEA
B26: design_615_ab801fab-270b-4f6a-b2b5-83c165df418c_1262_dldesign_0_cycle1_af2pred (protein)
chain: KEAAEKAAEKKAEEIKKIAEIAGGAVSPEDAAKIKKEAEEKIEELKKFAKESTPEEAEKYGQELVLEFSQSATKVMVAAAKAA
B27: design_615_ab801fab-270b-4f6a-b2b5-83c165df418c_706_dldesign_0_cycle1_af2pred (protein)
chain: ASAARMAEIQAKGEEVAEKAKEKYKELLERLPDPEEALAEARAYLREVGAQYSGAVLGYALSLFESWAEEEL
B28: design_615_ab801fab-270b-4f6a-b2b5-83c165df418c_2088_dldesign_0_cycle1_af2pred (protein)
chain: DTERKLALLQEAIVKLTEALAAYNTDPATGRALAREAAELLKEAGLEEAAELARKAAEDPENGFEYARRALGLVTKAYIELSR
B29: design_615_ab801fab-270b-4f6a-b2b5-83c165df418c_2473_dldesign_0_cycle1_af2pred (protein)
chain: SPEALTAAVRAEGDALLAEAEATAAADPEAGKAAYEAAIRRLLGLAARLLQESPAAAQAALDRAVELAAKLEEL
B30: design_616_e8336982-fa4d-4d7c-b06f-9007953e1994_361_dldesign_0_cycle1_af2pred (protein)
chain: AAAQAKALAAQAKAAIESGSLSPGEVARLAVKAGAYAMAAANADPSIAAEMQALAQDLFAKVDEYIAKVAA
B31: design_615_ab801fab-270b-4f6a-b2b5-83c165df418c_806_dldesign_0_cycle1_af2pred (protein)
chain: AAQAQAIEQLEKLIETAKELAKERPEEKEEILGKAHETAGQVLTLIAKGLQDPATAEQALKLAQAKLKEMEKKLKEAKA
B32: design_615_ab801fab-270b-4f6a-b2b5-83c165df418c_2322_dldesign_0_cycle1_af2pred (protein)
chain: AQAEVKAKAEKLIEELIKASSEVVAAAAKAGDGESAVEANKAASEAIKKIKAAAKAGDLEAAKKAAEEGMKKLKELKAKVEAK
B33: design_616_e8336982-fa4d-4d7c-b06f-9007953e1994_26_dldesign_0_cycle1_af2pred (protein)
chain: SLEEAAAQAQALVDQATALGAQDYASASQGIALLAEAAKLVEEAGLPPETAAAIMAAINAALATVSKNAAAFVAA
B34: design_615_ab801fab-270b-4f6a-b2b5-83c165df418c_1854_dldesign_0_cycle1_af2pred (protein)
chain: LRERAESNLAFAQTALEAAKQAKAAGAPQSLVQGLANIAERAAQLAIEEAAKDPALAPLAEEAKKVAEEAKKVAA
B35: design_615_ab801fab-270b-4f6a-b2b5-83c165df418c_1818_dldesign_0_cycle1_af2pred (protein)
chain: DPRAAASQALAAATADALLARLGELAGADVADRLRALLAGDAASKAEAARLARALAEEWRARNPAAAAALYGIAVLAESLAA
B36: design_615_ab801fab-270b-4f6a-b2b5-83c165df418c_1575_dldesign_0_cycle1_af2pred (protein)
chain: GEEEEKKKKEKFEEAAEKVNKGLALASQAALADPKYQPVLAKVVELAKEAEKLKKEGKAEEALKKAEEAYEVAKKALAAVKAA
B37: design_615_ab801fab-270b-4f6a-b2b5-83c165df418c_2317_dldesign_0_cycle1_af2pred (protein)
chain: GAARMAAAGAQAAALAAELPAAVDPMLEGILNPETREAHEAEARAIARALDPENAEELWARVLRAAMGLLLAQGLARA
B38: design_616_e8336982-fa4d-4d7c-b06f-9007953e1994_328_dldesign_0_cycle1_af2pred (protein)
chain: NANLQAAKVALASAEATLKHADAGVAAGTISPESAKKLYELAATLAKDAAEYAKKAGDAELAKKAEELAKEAKAKAEEMAAKAAA

Molecular target: CD276, Q5ZPR3
Sequence (Q5ZPR3 whole entry): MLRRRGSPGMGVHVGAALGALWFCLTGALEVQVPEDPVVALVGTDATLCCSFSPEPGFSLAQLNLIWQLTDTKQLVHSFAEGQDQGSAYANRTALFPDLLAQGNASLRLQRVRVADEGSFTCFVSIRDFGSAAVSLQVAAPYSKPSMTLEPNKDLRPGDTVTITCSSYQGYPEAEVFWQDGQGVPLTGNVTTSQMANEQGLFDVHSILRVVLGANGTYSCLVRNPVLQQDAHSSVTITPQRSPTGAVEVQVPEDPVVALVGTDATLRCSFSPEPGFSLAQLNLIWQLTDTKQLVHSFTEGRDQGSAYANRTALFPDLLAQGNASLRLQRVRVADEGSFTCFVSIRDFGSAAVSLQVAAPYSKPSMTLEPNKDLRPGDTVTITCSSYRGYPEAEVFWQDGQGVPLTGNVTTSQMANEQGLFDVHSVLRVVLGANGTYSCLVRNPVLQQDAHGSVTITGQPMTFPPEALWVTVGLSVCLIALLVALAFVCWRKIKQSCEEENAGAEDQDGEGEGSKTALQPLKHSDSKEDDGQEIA

Binding in a display sort, inactive:
B1 not found, B2 not found, B3 not found, B4 not found, B5 not found, B6 not found, B7 not found, B8 not found, B9 not found, B10 not found, B11 not found, B12 not found, B13 not found, B14 not found, B15 not found, B16 not found, B17 not found, B18 not found, B19 not found, B20 not found, B21 not found, B22 not found, B23 not found, B24 not found, B25 not found, B26 not found, B27 not found, B28 not found, B29 not found, B30 not found, B31 not found, B32 not found, B33 not found, B34 not found, B35 not found, B36 not found, B37 not found, B38 not found
